Hits are enriched below; roughly 19% of the tested compounds scored in any of these assays.
TDP1 block: qHTS Assay for Inhibitors of Tyrosyl-DNA Phosphodiesterase (TDP1); AID 485290, 2010; hit rate 0.28% among 350,000; recombinant TDP1, AlphaScreen DNA substrate cleavage; Potency, µM (titrated, usually from 130 µM), inactives show at the top dose activity change, negative = inhibition, actives largely listed as inhibitors; Tyrosyl-DNA phosphodiesterase 1 (Homo sapiens), Q9NUW8; note: potency is the fitted concentration of half-maximal effect; % is set by controls: 0 for no effect and ±100 for the full control effect; nearly all actives have a fitted effect of over 40% in size
Target sequence (Q9NUW8 whole entry, looked up): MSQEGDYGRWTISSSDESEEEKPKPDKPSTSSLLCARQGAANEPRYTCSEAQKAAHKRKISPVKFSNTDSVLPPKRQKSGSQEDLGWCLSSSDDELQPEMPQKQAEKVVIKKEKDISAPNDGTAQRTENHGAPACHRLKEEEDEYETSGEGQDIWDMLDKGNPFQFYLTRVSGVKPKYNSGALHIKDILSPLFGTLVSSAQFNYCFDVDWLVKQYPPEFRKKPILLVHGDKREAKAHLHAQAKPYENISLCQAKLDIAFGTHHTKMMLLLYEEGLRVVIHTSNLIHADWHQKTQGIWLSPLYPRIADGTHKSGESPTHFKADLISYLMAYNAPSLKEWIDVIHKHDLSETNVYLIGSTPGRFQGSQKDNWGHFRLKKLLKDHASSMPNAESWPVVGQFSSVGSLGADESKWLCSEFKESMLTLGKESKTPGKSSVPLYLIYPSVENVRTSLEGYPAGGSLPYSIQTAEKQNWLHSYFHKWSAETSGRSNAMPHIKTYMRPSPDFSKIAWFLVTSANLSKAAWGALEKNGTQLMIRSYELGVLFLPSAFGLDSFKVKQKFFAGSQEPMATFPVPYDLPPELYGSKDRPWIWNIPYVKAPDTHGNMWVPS
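Enzyme-compound mixtures sat 15 min at room temperature, followed by a 5 min reaction with 15 nM final substrate and 10 min with AlphaScreen beads. Recombinant human Tdp1 was used at 1 nM final.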
TGFb inhibitor: qHTS for Inhibitors of TGF-b. HepG2 CAGA-GFP TGF-b/SMAD3 reporter, GFP fluorescence, 18 h; TGF-beta stimulated, 500 pg/mL final. Potency, µM (series often up to 46.1 µM), without a hit: at the top dose activity, negative = inhibition, most hits filed as inhibitors. hit rate 1.2% among 410,000; note: potency is the fitted concentration of half-maximal effect; % is set by controls: 0 for no effect and ±100 for the full control effect; nearly all actives have a fitted effect of over 65% in size
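Inhibition of TGF-beta-driven CAGA-GFP reporter expression in HEPG2 cells is measured by cellular GFP fluorescence after 18 h stimulation with 500 pg/mL recombinant TGF-beta in 1% FBS medium at 37 degrees C.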
TDP1 cell noCPT: qHTS for Inhibitors of human tyrosyl-DNA phosphodiesterase 1 (TDP1): qHTS in cells in absence of CPT. AID 686978, 2013. Potency, µM (titrated, usually from 46.2 µM), for the others: top-dose activity change, negative = growth inhibition, usual class: inhibitors. hit rate 15% among 420,000. DT40 Tdp1-/- hTDP1 cells, no CPT, ATP luminescence, 48 h; note: potency is the fitted concentration of half-maximal effect; % is set by controls: 0 for no effect and ±100 for the full control effect; nearly all actives have a fitted effect of over 55% in size
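A cellular qHTS used chicken DT40 cells lacking endogenous Tdp1 but carrying stably transfected human TDP1. Compounds were applied without camptothecin, and cell growth kinetics were judged by ATP-dependent luminescence after ≥48 hr.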
DT40 TDP1 CPT: qHTS for Inhibitors of human tyrosyl-DNA phosphodiesterase 1 (TDP1): qHTS in cells in presence of CPT; hit rate 12% among 420,000; chicken DT40 Tdp1-/-;hTDP1 cells + 20 nM CPT, ATP luminescence, 48 h; Potency, µM (top dose mostly 46.2 µM), inactives show at the highest dose activity change, negative = growth inhibition, hits mostly inhibitors; note: potency is the fitted concentration of half-maximal effect; % is set by controls: 0 for no effect and ±100 for the full control effect; nearly all actives have a fitted effect of over 55% in size
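Cell growth measured by CellTiter-Glo luminescence after a minimum 48 h, 37 C compound exposure with 20 nM CPT in Tdp1-knockout DT40 cells stably expressing hTDP1, seeded 400/well; qHTS titration format.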
IL1B secr inh: qHTS for Inhibitors of Inflammasome Signaling: IL-1-beta AlphaLISA Primary Screen; THP-1 LPS/ATP IL-1B secretion, AlphaLISA, 16 h; hits give low values; activity change, % at 57.5 µM; hit rate 4.7% among 360,000; in the data active = activity change below about -50%; inconclusive = mostly about -30% to -49%; note: % is set by controls: 0 for no effect and ±100 for the full control effect
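Secreted IL-1B measured by AlphaLISA bead assay after 16 h compound exposure of THP-1 cells; compounds (final up to 57.5 uM) added 1 h before LPS (250 ng/mL) and ATP (1.25 mM) stimulation; lower signal means less secretion.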
HepG2 tox: qHTS for Inhibitors of TGF-b: Cytotox Counterscreen. HepG2 CAGA-GFP viability, ATP luminescence, 18 h. hit rate 0.76% among 410,000. Potency, µM (highest dose often 46.1 µM), without a hit: at the top dose activity change, negative = cytotoxicity, actives largely listed as cytotoxic; note: potency is the fitted concentration of half-maximal effect
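CellTiter-Glo luminescence gave cytotoxicity after 18 hours at 37 degrees C. The cells were HepG2 CAGA-GFP in 1% FBS DMEM, stimulated with 500 pg/mL TGF-beta after compound addition. %Activity was normalised to no-cell wells (complete cell-killing) and DMSO (no toxicity), and curves were fitted and classified.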
* marks the source's active call; other numbers are inactive results; ? = inconclusive; · = no result given; [ ] = dose if it differs, or a comment. Unless noted, calls come from the whole dose curve; as a rule, active = well fitted curve in the direction sought with a large enough effect; inconclusive = small, poorly fitted or top-dose-only effect, or another doubt; inactive = no such curve, though single readings can be large; an effect the other way counts as inactive or inconclusive.

SMILES	TDP1 block	TGFb inhibitor	TDP1 cell noCPT	DT40 TDP1 CPT	IL1B secr inh	HepG2 tox
CCOc1ccc(N(C(C)C(=O)NCCSc2ccc(Cl)cc2)S(C)(=O)=O)cc1 (centres undefined)	·	?	25.9µM*	16.4µM*	·	-7.3%
Cc1ccc(NC(=O)C2(S(=O)(=O)c3ccc(Cl)cc3)CC2)c(Br)c1	4.2%[0.0935 µM]	1.3%	16.4µM*	?	-3.5	-14.0%
Oc1ccc(-c2n[nH]c(C(F)(F)F)c2-c2ccccc2)c(O)c1	·	?	1.64µM*	1.84µM*	-78.1*	-14.5%
CC1=CC(C)(C)n2c(O)c(N=NC(N)=S)c3cccc1c32	2.3%	-19.2%	?	?	0.0	-26.7%
CC1(NC(=O)CCc2ccccc2)CCN(CCCc2ccccc2)C1=O (centres undefined)	0.3%	-14.5%	?	14.6µM*	23.6	-17.9%
CCN(CC)S(=O)(=O)c1ccc(N/N=C/c2ccc(OC)c(OC)c2OC)nc1	-8.1%	5.7%	18.4µM*	?	5.1	-0.4%
CCCCCCCNC(=O)C1(CC2CC(c3ccc(Cl)cc3)=NO2)CCN(C(=O)CCCCCBr)CC1 (centres undefined)	·	-18.1%	18.4µM*	16.4µM*	?	-25.3%
CC(=O)Nc1cccc(Oc2nc(-c3ccccn3)nc3ccccc23)c1	7.0%	26.0%	?	?	·	33.2%
Cc1cccc(NC(=O)CSc2nc3ccccc3nc2N2CCCCC2)c1	·	-9.8%	?	29.1µM*	-4.4	-37.9%
Cc1ccccc1Cn1c(=O)n(CC2CCC(C(=O)NCCc3ccccc3)CC2)c(=O)c2ccccc21 (centres undefined)	0.6%	-0.9%	29.1µM*	20.6µM*	29.5	-2.7%
CN(Cc1ccccc1)c1ccc(-c2nc(-c3ccccn3)no2)cc1[N+](=O)[O-]	8.6%	-3.9%	18.4µM*	?	·	-16.2%
CN1CCN(NC(=O)CN2C(=O)/C(=C/c3ccccc3F)SC2=S)CC1	4.4%	·	·	·	·	·
Cc1ccc(CNc2ncnc3sc(C(=O)N4CCC[C@H]4C(N)=O)c(C)c23)o1	·	·	-28.8%	-0.4%[9.04 µM]	·	·
Cc1cccn2c(=O)c3cc(C(=O)NC4CCCCC4)n(C)c3nc12	0.2%	3.9%	3.26µM*	4.61µM*	-6.3	-0.6%
COc1ccc(-c2noc(-c3ccc(N4CCOCC4)c([N+](=O)[O-])c3)n2)cc1	0.0%	6.5%	-0.7%	-15.1%	·	-4.7%
CC(=O)N1CCN(c2ncnc3sc(-c4ccccc4)cc23)CC1	2.6%	8.3%	?	?	-8.4	-10.5%
Cc1ccc(OC(C)C(=O)Nc2ccncc2)cc1 (centres undefined)	·	-19.5%	13µM*	?	-0.4	-5.2%
O=C(CCC(=O)Nc1ccccc1Cl)NN=C1CCCC1	2.5%	2.7%	20.5%	-6.1%	23.4	-1.6%
O=S1(=O)c2ccccc2N(Cc2cccc(C(F)(F)F)c2)c2ccccc21	7.1%	?	?	?	·	-13.0%
O=C(Nc1nnc(-c2ccccc2)o1)C1CCCN1S(=O)(=O)c1cccs1 (centres undefined)	-6.1%	0.4%	?	-29.4%	-59.3*	-1.9%
Cc1ccc(S(=O)(=O)NCC(=O)N/N=C/c2ccccc2O)cc1	3.7%	2.0%	6.51µM*	5.17µM*	116.1	-7.4%
C/C(=N/Nc1ccc([N+](=O)[O-])cc1)c1ccc(C)cc1C	-2.6%	3.55µM*	-102.3%	-102.3%	-80.8*	-37.1%
O=C(Cn1ncc(Cl)c(Cl)c1=O)NCC1CCCCC1	2.7%	?	1.84µM*	2.59µM*	-102.9*	11.6%
CN1CCC(N(C)C(=O)c2cc(-c3ccccc3Cl)nc3ccccc23)CC1	1.8%	-1.1%	?	?	0.0	-24.2%
CC(C)(C)OC(=O)N1CCC(c2c(C(=O)Nc3ccc4c(c3)OCCO4)cnn2-c2ccc(Cl)cc2)CC1	4.2%	?	?	?	·	-19.8%
SMILES	TDP1 block	TGFb inhibitor	TDP1 cell noCPT	DT40 TDP1 CPT	IL1B secr inh	HepG2 tox
O=C(O)c1ccc(NC(=S)NC(=O)c2ccc3ccccc3c2)cc1	31.6µM*	-2.2%	-2.8%	-1.1%	-6.4	-15.7%
CN1CCN(C(=O)c2ccc(S(=O)(=O)c3ccc(Br)cc3)cc2)CC1	2.9%	6.4%	18.4µM*	?	5.8	11.4%
O=C(CN1CCCC1)Nc1ccc(OCc2ccccc2)cc1	2.4%	-28.8%	?	-14.8%	?	-19.5%
Cc1cc(C)c2c(c1)c(C)cc1nnc(SCC(=O)c3ccccc3)n12	2.6%	-6.6%	?	?	·	1.5%
Cc1cc(C)nc(/N=C(\N)Nc2ccc(-c3ccccc3)cc2)n1	1.2%	?	9.2µM*	7.31µM*	·	-27.5%
CN(Cc1ccccc1F)Cc1cc(=O)oc2cc(O)c(Cl)cc12	-2.2%	7.7%	16.4µM*	14.6µM*	22.0	-126.0%
Cc1c(/C=C(\C#N)C(=O)Nc2cccc(Cl)c2)c2ccccc2n1Cc1ccccc1	1.3%[12.3 µM]	-15.0%	5.8µM*	?	·	0.8%
CCCCN(Cc1ccccc1)S(=O)(=O)c1cc(Br)cc2c1N(C(C)=O)CC2	-5.9%	-20.1%	?	?	·	-99.5%
Cc1cc(C)nc(/N=C(\N)Nc2ccc(S(N)(=O)=O)cc2)n1	0.0%	3.0%	?	-29.6%	33.8	-2.3%
CCOC(=O)c1sc(NC(=O)C2CC(=O)N(c3ccccc3OC)C2)nc1C (centres undefined)	0.7%	-4.8%	4.5%	-19.0%	-10.2	0.9%
COC(=O)C1(CC(C)C)C=C2C(=C(c3ccccc3)C(=O)C2C)CN1 (centres undefined)	10.5%	·	·	·	·	·
COc1cccc(-c2nc(N3CCNCC3)c3ccccc3n2)c1	7.3%[56.1 µM]	·	?	?	·	·

High-throughput results (PubChem BioAssay)
